The source made the active and inactive calls.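 The calls were made as follows: active = fitted AC50 no higher than ten times the top tested dose (cut at about 90 µM in these data); inconclusive = flat curve with 30 to 70% signal loss, or bad fit; inactive = AC50 beyond ten times the top dose.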
Assay: TruHit bead signal quenchers or artefacts – biochemical, TruHit kit, artefact control, dose response (AID 1259339)
Conditions: TruHit alphaLISA kit signal interference counterscreen; series mostly up to 80 µM; activity change, negative = signal loss: at the top concentration

SMILES | activity change, negative = signal loss | AC50
O=C(COC(=O)c1ccc(F)cc1F)Nc1ncccn1 | 139% (inactive) | –
O=C(O)CCc1ccc(-c2cccs2)n1NC(=O)c1ccco1 | – | > 160 µM (inactive)
O=S(=O)(Nc1nccs1)c1ccc(-n2cccc2)cc1 | – | 18.8 µM (active)
CC(=O)c1sc2nc(-c3ccco3)ccc2c1N | – | 43.6 µM (active)
CC(=O)c1ccc(NC(=O)c2noc3c2CCC3)cc1 | 10.7% (inactive) | –
Cc1ccc(N2C(=O)c3ccccc3C2C(=O)c2ccc(O)cc2O)cc1 (stereo unspecified) | 4.71% (inactive) | –
C=CCNc1ncnc2c1CCN(C(=O)c1ccc(CSC)o1)CC2 | 10.8% (inactive) | –
NC(=O)C1(N2CCCCC2)CCN(c2ncc(NC(=O)c3ccc(Cl)cc3)cc2C(=O)O)CC1 | – | 81.9 µM (active)
COc1ccc(S(=O)(=O)c2ccccc2)cc1NS(=O)(=O)c1cccc(C(=O)O)c1 | -41.6% (inactive) | –
CC1(C)Cc2ccccc2-c2nc(-c3ccccc3)oc(=O)c21 | – | 33.4 µM (active)
Cc1cncc(-c2ccc(S(N)(=O)=O)cc2F)c1 | -20% (inactive) | –
Cc1cccc2nc(CSCc3ccco3)cn12 | – | 74.7 µM (active)
Cc1ccc(Nc2nc(C(=O)Nc3ccc(Cl)cc3)nc3ccccc23)cc1 | -9.32% (inactive) | –
Cc1ccc(-c2nn(-c3ccccc3)cc2CN(Cc2ccccc2)C(=O)CCC(=O)O)o1 | – | 53.7 µM (active)
O=C(O)C1Oc2cc3ccccc3cc2O1 | – | 30.2 µM (active)
OCc1ccc(O)c2ncccc12 | – | > 160 µM (inactive)
CCCN1CCCn2nc(CNC(=O)[C@H]3CC[C@@H](N)C3)cc2C1 | -21.6% (inactive) | –
CCn1ccnc1C1CCN(C(=O)CCn2c(C)nc3ccccc32)CC1 | 12.8% (inactive) | –

SMILES | activity change, negative = signal loss | AC50
NC(=O)C1(N2CCCCC2)CCN(c2ncc(NC(=O)c3ccc(F)cc3)cc2C(=O)O)CC1 | -11.3% (inactive) | –
NC(=O)c1ccc(CN2C(=O)C3(CCNCC3)Nc3ccccc32)cc1 | 9.05% (inactive) | –
O=[N+]([O-])c1cccc(-c2nnc3ccc4ccccc4n23)c1 | -15% (inactive) | –
O=C(CCN1CCOCC1)c1ccc2c(c1)OCCO2 | 12.9% (inactive) | –
C[C@H](CO)N1C[C@H](C)[C@@H](CN(C)CC2CCCCC2)OCCCC[C@H](C)Oc2ccc(NS(=O)(=O)c3ccc(F)cc3)cc2C1=O | -3.52% (inactive) | –
O=C(Nc1nc(-c2ccco2)c(-c2ccco2)s1)c1ccco1 | – | 0.98 µM (active)
CCOc1ccccc1NC(=O)N1CCCC(c2nccn2CCOC)C1 (stereo unspecified) | -7.56% (inactive) | –
O=C(Nc1ccc(OCC(=O)N2CCOCC2)cc1)c1cncc(Br)c1 | 8.89% (inactive) | –
COc1c(C(=O)O)csc1Br | – | 0.373 µM (active)
O=C(COC(=O)c1cc(-c2cccs2)nc2ccccc12)NCc1ccco1 | – | 40.2 µM (active)
O=C(NCCc1ccco1)c1ccc(OCc2cn3ccccc3n2)cc1 | 10.5% (inactive) | –
O=S(=O)(c1ccc2nc(-c3ccco3)c(-c3ccco3)nc2c1)N1CCOCC1 | – | 26.8 µM (active)
COc1ccc(-c2ccc(CCC(=O)O)o2)cc1 | -15.3% (inactive) | –
COC[C@]1(O)CCN(C(=O)CCN(C)S(C)(=O)=O)CC1(C)C | 13% (inactive) | –
O=C(Nc1nc(-c2ccco2)c(-c2ccco2)s1)c1ccc(F)cc1F | – | 4.41 µM (active)
O=C(Nc1nc(-c2nc3ccccc3s2)cs1)c1ccco1 | 12.1% (inactive) | –
Cn1ncc2c(NNC(=O)c3cc(O)cc(O)c3)ncnc21 | 3.55% (inactive) | –
O=C(CN1CCOC1=O)N1CCC2(CCC(=O)N(CCCn3ccnc3)C2)CC1 | -4.31% (inactive) | –
